In the supplement of paper PMC3545927:
This is one part of the list. No count for the full screen is at hand.

Biological target: furin, P09958
Assay: furin cleavage Z-score vs untreated control; higher = more cleavage, active = 3.5 or more, inactive = 1 or less, 8 variable residues between constant flanks
In short: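 Furin-free reactions served as the baseline for the cleavage Z-score, which is the log read count lowess-adjusted and scaled by median absolute deviation. Counts came from released DNA, adapter-tagged by PCR and sequenced. Purified furin had cut 8-mer peptides fused to a cDNA oligonucleotide on magnetic beads during 7.5, 15 or 30 min at 1:10 enzyme:substrate.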
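Note: purified furin at 1:10 enzyme:substrate in 50 mM HEPES pH 7.5.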

Chain of furin, P09958 (P09958 whole entry): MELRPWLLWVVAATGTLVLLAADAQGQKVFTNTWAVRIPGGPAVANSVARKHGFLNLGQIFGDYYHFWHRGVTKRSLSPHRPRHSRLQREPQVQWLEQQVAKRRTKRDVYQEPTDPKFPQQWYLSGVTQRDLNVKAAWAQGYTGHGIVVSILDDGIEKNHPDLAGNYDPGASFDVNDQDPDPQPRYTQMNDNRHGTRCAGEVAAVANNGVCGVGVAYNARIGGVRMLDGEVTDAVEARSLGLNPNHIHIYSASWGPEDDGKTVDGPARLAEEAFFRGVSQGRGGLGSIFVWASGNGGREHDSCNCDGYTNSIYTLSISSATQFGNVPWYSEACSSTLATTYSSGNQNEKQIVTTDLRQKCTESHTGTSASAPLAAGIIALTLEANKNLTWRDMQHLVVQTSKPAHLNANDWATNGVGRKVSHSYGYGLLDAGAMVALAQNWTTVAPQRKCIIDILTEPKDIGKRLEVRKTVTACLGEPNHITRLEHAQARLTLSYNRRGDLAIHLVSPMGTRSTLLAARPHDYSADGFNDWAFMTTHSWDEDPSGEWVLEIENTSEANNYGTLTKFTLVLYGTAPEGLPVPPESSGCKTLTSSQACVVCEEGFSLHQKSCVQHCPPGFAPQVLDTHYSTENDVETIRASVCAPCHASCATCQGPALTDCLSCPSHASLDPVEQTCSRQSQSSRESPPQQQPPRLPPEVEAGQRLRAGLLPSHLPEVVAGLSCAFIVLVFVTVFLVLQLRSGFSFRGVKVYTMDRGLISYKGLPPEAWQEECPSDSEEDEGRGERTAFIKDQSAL

Sequence	furin cleavage Z-score (7.5 min)	furin cleavage Z-score (15 min)	furin cleavage Z-score (30 min)
CAKFPGGGQIAGNASASA [HC172]	-2.08 (inactive)	0.112 (inactive)	-2.19 (inactive)
CAELTTPCSGAGNASASA [HC1965]	-0.879 (inactive)	-0.537 (inactive)	-1 (inactive)
CAENLETTMRAGNASASA [HC760]	0.652 (inactive)	0.35 (inactive)	0.0456 (inactive)
CADPERRKRFAGNASASA [FS-985]	4.94 (active)	7 (active)	7.37 (active)
CATHFFSVLIAGNASASA [HC1584]	-0.934 (inactive)	-0.739 (inactive)	-0.913 (inactive)
CAVVCCSMSNAGNASASA [HC2101]	0.58 (inactive)	0.0609 (inactive)	0.764 (inactive)
CARPARVALPAGNASASA [FS-2053]	-1.54 (inactive)	-0.594 (inactive)	1.32
CAWAGWLLSPAGNASASA [HC207]	-0.479 (inactive)	0.659 (inactive)	1.76
CARLARSFDCAGNASASA [FS-2568]	1.56	2.61	3.82 (active)
CARLARALSPAGNASASA [FS-1735]	5.51 (active)	6.45 (active)	6.16 (active)
CARPARGAGPAGNASASA [FS-3015]	0.195 (inactive)	-1.12 (inactive)	-0.256 (inactive)
CARPARALHPAGNASASA [FS-2734]	1.19	3.17	4.44 (active)
CARLRRSSSPAGNASASA [FS-2353]	9.29 (active)	8.89 (active)	6.99 (active)
CARLARGSPPAGNASASA [HC1255]	0.846 (inactive)	0.514 (inactive)	0.935 (inactive)
